Data: PubChem BioAssay AID1347434 (National Center for Advancing Translational Sciences (NCATS), 2020)
Screen size: about 1,200 compounds; about 30 (2%) were called active. Entries that show only a call come without a potency. Roughly 23% stayed inconclusive and do not appear here. Calls follow the shape of the dose curve; as a rule, active = well fitted inhibition curve with a large enough effect; inconclusive = small, poorly fitted or top-dose-only effect; inactive = flat fitted curve, though single readings scatter. Only a selection was taken, and actives are over-represented in it overall.

biological target: Single-stranded DNA cytosine deaminase (Homo sapiens) (UniProt Q9GZX7); test: Confirmatory qHTS assay for inhibitors of Activation Induced Cytidine Deaminase (AID): AID signals; settings: recombinant AID, FRET deamination/UDG coupled fluorescence, 4 h; series mostly up to 115 µM
Sequence (Q9GZX7 whole entry, looked up): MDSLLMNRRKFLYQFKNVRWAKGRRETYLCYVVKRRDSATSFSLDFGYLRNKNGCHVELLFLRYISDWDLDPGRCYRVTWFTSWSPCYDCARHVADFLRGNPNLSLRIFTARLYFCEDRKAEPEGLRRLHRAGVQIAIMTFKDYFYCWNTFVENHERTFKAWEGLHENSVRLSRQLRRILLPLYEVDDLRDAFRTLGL
Source text: Assay Provider (PI) Patricia Gearhart Ph.D. National Institute on Aging National Institute of Health (NIH), Bethesda, MD Assay Provider (PI) Rahul Kohli Ph.D. Perelman School of Medicine University of Pennsylvania, Philadelphia, PA Activation-Induced Deaminase (AID) is a cytosine deaminase which converts cytosine into uracil within stretches of ssDNA. The presence of uracil in DNA initiates a cascade of mutagenic DNA repair to introduce point mutations and DNA double strand breaks. Specific targeting of AID to the immunoglobulin heavy chain loci (Igh) promotes mutagenesis in the antibody variable region for somatic hypermutation (SHM) or switch regions leading to class switch recombination (CSR). However, AID also plays a role in accumulating unnecessary mutations across the genome. Mis-targeting of AID results in the initiation of tumor development and leads to greater drug resistance among cancer cells when continually expressed. To identify an AID inhibitor, a small molecule library will be screened in collaboration with NCATS core facility at NIH. To confirm biological function, inhibitors will be examined in an in vitro murine B-cell activation assay and subsequent secondary validation screens. Top molecules will be further screened to identify inhibitory efficacy against a wild type primary splenocytes assay. Using these approaches, we hope to identify a small molecule with great efficacy and low toxicity for use as a molecular probe to further characterize AID's intricacies, or even as a therapeutic. A FRET based analysis of cytosine deamination, was developed to identify potential inhibitors of AID catalytic activity. This screen has two signal output, Read 1 evaluates the AID inhibition response. The second readout (Read 2) evaluates UDG response and is uses as a counterscreen to exclude false positive inhibitors. Inhibition in AID and inactivity in the UDG signal is the desired outcome for this assay.
PROTOCOL TABLE SEQUENCE No. (e.g., 1, 2, 3, etc.); […] (e.g., Cells, Incubation, Reagent, etc.); VALUE; DESCRIPTION 1a; Reagent; 3 uL; [4/3x] 1 uM AID/2.67 U/mL UDG 1b; Reagent; 3 uL; 2 U/mL UDG 1c; Reagent; 3 uL; 1 uM AID 2a; Compound; 46 nL; Follow-up plates (0.64 uM - 10 mM) 2b; Control; 46 nL; ATA (16.4 nM - 10 mM) 3; Time; 10 min; incubation at room temperature 4; Reagents; 1 uL; [4x] 250 nM DJC20 / 250 nM DJC23 [Substrate] 5; Time; 4 hr; incubation at room temperature 6; Reagent; 4 uL; [2x] 250 mM NaOH 7; Time; 15 sec; centrifuge at 1000 rpm 8; Time; 30 min; incubation at room temperature 9a; Detection; fluorescence (Read 1: AID); EnVision (PerkinElmer) plate reader, 540 excitation and 590 emission filters 9b; Detection; fluorescence (Read 2: UDG); EnVision (PerkinElmer) plate reader, 560 excitation and 665 emission filters NOTES (numbers refer to sequence above) 1a; Reagents were dispensed in a medium-binding black solid-bottom Greiner plates (789176F) using a BioRptr liquid dispenser. Dispense 3 uL of [4/3x] 1 uM AID (provided by Kohli lab) and [4/3x] 2 U/mL UDG (NEB M0280L) into columns 1, 2, 5 to 48. 1b; Dispense 3 uL of [4/3x] 2 U/mL UDG into column 3. 1c; Dispense 3 uL of [4/3x] 1 uM AID into column 4. 2a; Compound ([…] [uM]: 0.64; 3.2; 16; 80; 400; 2,000; 10,000; 20,000) double pin-transferred (Dip Factor = 2) using the Kalypsys (Wako USA) pintool equipped with a 1536 pinhead for a final concentration range of 7.32 nM - 114 uM. 2b; 10 mM Aurintricarboxylic Acid (Sigma A1895) (ATA, 8-point, n = 2, 1:2.5 dilution in column 2) double pin-transferred (Dip Factor = 2) using the Kalypsys (Wako USA) pintool equipped with a 1536 pinhead for a [final] range of 186 nM - 114 uM. 3; Room temperature incubation. 4; Dispense 1 uL of substrate mixture from the Kohli lab [4x] […] DJC20 and [4x] 250 nM DJC23 into columns 1 to 48 . 5; Room temperature incubation. 6; Dispense 4 uL of […] [2x] 250 mM NaOH into columns 1 to 48. 7; Centrifugation step to remove bubbles. […]
Potency is read from the fitted curve at half-maximal effect.

SMILES | Potency
Cc1cccc(CN2C(=O)CN=C(c3ccccc3)c3cc(Cl)ccc32)c1 | inactive
Cc1ccccc1CN1C(=O)CN=C(c2ccccc2)c2cc(Cl)ccc21 | inactive
Cc1cccc(-c2nc(CN3C(=O)CN=C(c4ccccc4)c4ccccc43)c(C)o2)c1 | inactive
CN1CC[C@@]2(C)c3cc(O)ccc3N(C)C12 (stereo partly specified) | 22.4 µM (active)
O=C(Nc1cc(C(F)(F)F)cc(C(F)(F)F)c1)c1cccn(Cc2ccccc2Cl)c1=O | inactive
CCCC1=Nc2cc(C(=O)NCCCN(CC)CC)ccc2Sc2ccccc21 | inactive
Cc1c(C(c2ccc(Cl)cc2Cl)c2c(O)c3ccccc3oc2=O)c(=O)n(-c2ccccc2)n1C (stereo unspecified) | inactive
Cc1ccc(NC(=O)N(Cc2ccc3c(c2)OCO3)C2CCN(Cc3ccccc3)CC2)cc1C | inactive
COc1cc(C(c2c(O)c3ccccc3oc2=O)c2c(C)n(C)n(-c3ccccc3)c2=O)ccc1O (stereo unspecified) | inactive
COc1ccc2c(c[n+](C)c3c4cc5c(cc4ccc23)OCO5)c1OC | 17.8 µM (active)
CC(=O)c1c(O)c(C)c(O)c(Cc2c(O)c3c(c(C(=O)/C=C/c4ccccc4)c2O)OC(C)(C)C=C3)c1O | 14.1 µM (active)
NCC(O)c1cc(O)c(O)cc1F (stereo unspecified) | inactive
O=C(c1ccc2c(c1)N(Cc1ccc(F)cc1)C(=O)c1ccccc1S2)N1CCC2(CC1)OCCO2 | inactive
O=S1(=O)N(CCN2CC=C(c3c[nH]c4cc(F)ccc34)CC2)c2cccc3c2N1CCC3 | inactive
NC(Cc1cc(O)c(O)cc1O)C(=O)O (stereo unspecified) | 22.4 µM (active)
Cc1ccccc1CN1C(=O)C(C)N=C(c2ccccc2)c2ccccc21 (stereo unspecified) | inactive
